As a reminder, the inhibition is the drop in the measured response relative to a control, in per cent. The viability is a read-out of living cells in per cent, often relative to untreated cells.

Each structure is given as a SMILES string. Values joined by “and” are separate entries in the source; they are usually repeats but may differ in a detail not shown here. Equal entries are not always repeated. Inconclusive results are not listed. For some assays here: Entries with a potency or affinity are not part of this list. More than one record can exist for a structure, and the calls need not agree. Active and inactive are the calls of the source. Unless noted, no rule for the calls is given here.

From PubChem BioAssay come the findings set out here.

A short description of assay [1]: antimalarial activity against Dd2 strain (AID 2302;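 active = growth inhibition above 50% at the single 2 µM test dose, taken to imply half-maximal potency below 2 µM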;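 also: 0% = DMSO untreated growth and 100% = chloroquine plus artemisinin killed control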). The conditions noted are these: P. falciparum Dd2 in RBCs, LDH growth readout, 72 h; at 2 µM; stronger effect = higher value.
Assay [2] in a line: human hepatoma cell viability loss – ATP luminescence, cytotoxicity control for P. falciparum antimalarial project, primary screen (AID 2303;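 active = inhibition above 50%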;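 also: 0% = DMSO wells and 100% = digitonin-killed cells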). The conditions noted are these: HepG2 viability, 24-48 h, at 10 µM, stronger effect = higher value.
Assay [3] deals with L-lactate dehydrogenase (Plasmodium falciparum (isolate CDC / Honduras)) (UniProt Q27743). Nature of the assay: PfLDH activity inhibition – cell lysate, 3D7 strain, counter-screen for P. falciparum growth inhibition project (AID 2304).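 Also: 0% = vehicle and 100% = reference inhibitor.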 The conditions noted are these: P. falciparum 3D7 crude extract, LDH APAD/NBT absorbance; at 2 µM; stronger effect = higher value. On the technique in general: Counterscreens check selectivity or assay interference.

Assay [4] in a line: inhibition of 3D7 malaria parasite growth – strain 3D7 (AID 2306).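 Also: 0% = DMSO wells and 100% = chloroquine plus artemisinin control wells.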 The following applies: P. falciparum 3D7 erythrocytic growth, LDH absorbance, 72 h; at 2 µM; stronger effect = higher value.
The target of assay [5] is Calcium-dependent protein kinase 1 (Plasmodium falciparum (isolate 3D7)) (UniProt P62344). In words: PfCDPK1 kinase inhibitors, biochemical, TCAMS library (AID 1159585; cut-off not given, nearly all actives have IC50 up to about 0.98 µM;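 also: inhibitors leave more ATP so luminescence rises with inhibition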). The following applies: recombinant PfCDPK1, Kinase-Glo ATP depletion luminescence. Background: Kinase-Glo reads ATP consumption through a luciferase reaction.
Assay [6] addresses Plasmodium falciparum protein kinase 6 (PK6, PF3D7_1337100) (UniProt Q8IDW1). Nature of the assay: PfPK6 kinase inhibitors, biochemical, TCAMS library (AID 1159586). The following applies: recombinant PfPK6, Kinase-Glo ATP depletion luminescence.
For assay [7], the target named is Protein kinase 7 (PK7), Plasmodium falciparum 3D7 (PF3D7_0213400) (UniProt Q7YTF7). Nature of the assay: inhibition of Plasmodium PK7 catalytic activity – biochemical, TCAMS antimalarial set, Kinase-Glo luminescence (AID 1159587). The conditions noted are these: recombinant PfPK7, Kinase-Glo ATP depletion luminescence.
Assay [8] addresses Calcium-dependent protein kinase 4 (Plasmodium falciparum (isolate 3D7)) (UniProt Q8IBS5). In words: PfCDPK4 kinase inhibitors, biochemical, TCAMS library (AID 1159588; cut-off not given, nearly all actives have IC50 up to about 0.91 µM). The conditions noted are these: recombinant PfCDPK4, Kinase-Glo ATP depletion luminescence.
The nature of assay [9]: P. berghei load reduction in hepatocytes – cell-based, HepG2, luciferase luminescence, HepG2 viability, primary screen (AID 624349; in the data active = parasite load remaining mostly below about 12%, no sharp cut-off; inactive = mostly above about 10%;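 also: 100% = mean of DMSO negative control wells on the same plate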). The conditions noted are these: P. berghei liver stage in HepG2, luciferase luminescence, concentration not given here; parasite load remaining: stronger effect = lower value; viability: measured here: HepG2 viability without parasites.
Assay [10] is described as follows: viability loss in pontine glioma line – cell-based, SU-DIPG-XVII, MIPE5.0, CellTiter-Glo, qHTS, dose response (AID 1347060; cut-off not given, nearly all actives have AC50 up to about 26 µM). The conditions noted are these: CellTiter-Glo ATP luminescence.
Assay [11] in a line: viability loss in pontine glioma line – cell-based, JHH-DIPG-1, MIPE4.0, CellTiter-Glo, qHTS, dose response (AID 1347062; cut-off not given, nearly all actives have AC50 up to about 27 µM). The conditions noted are these: JHH-DIPG-1 viability, CellTiter-Glo ATP luminescence. (In general: In ATP-based viability assays light output follows the ATP content of the culture.)
The nature of assay [12]: viability loss in pontine glioma line – cell-based, SU-DIPG-IV, MIPE4.0, CellTiter-Glo, qHTS, dose response (AID 1347063; cut-off not given, nearly all actives have AC50 up to about 30 µM;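 also: compound exposure lasted 48 hours before the viability readout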). The following applies: CellTiter-Glo ATP luminescence.
Assay [13] can be described thus: viability loss in pontine glioma line – cell-based, SU-DIPG-XIII, MIPE5.0, CellTiter-Glo, qHTS, dose response (AID 1347064; cut-off not given, nearly all actives have AC50 up to about 23 µM). The conditions noted are these: CellTiter-Glo ATP luminescence.
Assay [14] is described as follows: viability loss in pontine glioma line – cell-based, SU-DIPG-XXV, MIPE5.0, CellTiter-Glo, qHTS, dose response (AID 1347065; cut-off not given, nearly all actives have AC50 up to about 26 µM;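 also: cells exposed to compound for 48 hours before ATP readout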). The following applies: CellTiter-Glo ATP luminescence.
The nature of assay [15]: growth inhibition of DIPG cells – cell-based, MIPE4.0 library, CellTiter-Glo luminescence, qHTS (AID 1347066; cut-off not given, nearly all actives have AC50 up to about 30 µM;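 also: cells exposed to compound for 48 hours before readout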). The following applies: SU-DIPG-VI viability, CellTiter-Glo ATP luminescence.
The nature of assay [16]: JHH-DIPG-1 glioma cell viability, MIPE5.0 library, CellTiter-Glo luminescence, qHTS (AID 1347067; cut-off not given, nearly all actives have AC50 up to about 26 µM;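 also: cells exposed to compound for 48 hours before readout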). The conditions noted are these: JHH-DIPG-1 glioma viability, CellTiter-Glo ATP luminescence.
Assay [17] can be described thus: growth inhibition of DIPG cells – cell-based, MIPE5.0 library, qHTS (AID 1347068; cut-off not given, nearly all actives have IC50 up to about 30 µM). The following applies: SU-DIPG-XXV viability.
Assay [18] in a line: viability loss with induced miR-34 in A549 – imaging, A549 dox-inducible miR-34, nuclei and caspase counts, primary screen (AID 1347080;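 active = compounds whose cell count with miR-34 switched on is under 0.7 times the count with it off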). The conditions noted are these: A549 miR-34 inducible, Hoechst nuclei count, 48 h.
A short description of assay [19]: MELAS cybrid and Rieske KO viability enhancers – cell-based, MELAS cybrids, Rieske KO mouse fibroblasts, CellTiter-Glo, primary screen (AID 1508586;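 active = mean z-score across replicates of 1.96 or higher in either the MELAS or the Rieske mutant cell line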;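 also: z relative to plate mean and SD of compound and empty wells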). The conditions noted are these: low glucose.
Assay [20] deals with NAD(+) hydrolase SARM1 (Homo sapiens) (UniProt Q6SZW1). In words: blocking NAD cleavage by SARM1 SAM-TIR – cell lysate, NAD-Glo luminescence (AID 1508614;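 active = compound whose remaining NAD level is above about 45 nM, limit read from the data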;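 also: higher remaining NAD means stronger inhibition of SARM1 NADase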). The following applies: SAM-TIR HEK293T lysate NADase, at 1 µM, stronger effect = higher value.
In assay [21] the target is Mitogen-activated protein kinase 7 (Homo sapiens) (UniProt Q13164). Nature of the assay: Gal4-ERK5 driven luciferase induction – cell-based, HTS, primary screen (AID 1508626;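 active = luciferase signal above three times the same-plate solvent-only control wells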;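 also: luciferase driven by Gal4-ERK5 fusion binding five Gal4 sites before minimal TATA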). The conditions noted are these: HeLa Gal4-ERK5 transactivation, 18 h, at 5 µM, stronger effect = higher value.
Assay [22] can be described thus: galactose survival enhancers in mitochondrial complex I cybrids – cell-based, galactose medium, ATP luminescence, primary screen (AID 1645843;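 active = z-score of at least 1.8 in each of two replicates, scored against plate mean and spread of sample wells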;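 also: positive z means more ATP and so rescue of galactose-driven cybrid death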). The conditions noted are these: complex I mutant cybrid cells, 72 h, stronger effect = higher value.

Sequence of Calcium-dependent protein kinase 1 (Plasmodium falciparum (isolate 3D7)) (P62344 whole entry, looked up): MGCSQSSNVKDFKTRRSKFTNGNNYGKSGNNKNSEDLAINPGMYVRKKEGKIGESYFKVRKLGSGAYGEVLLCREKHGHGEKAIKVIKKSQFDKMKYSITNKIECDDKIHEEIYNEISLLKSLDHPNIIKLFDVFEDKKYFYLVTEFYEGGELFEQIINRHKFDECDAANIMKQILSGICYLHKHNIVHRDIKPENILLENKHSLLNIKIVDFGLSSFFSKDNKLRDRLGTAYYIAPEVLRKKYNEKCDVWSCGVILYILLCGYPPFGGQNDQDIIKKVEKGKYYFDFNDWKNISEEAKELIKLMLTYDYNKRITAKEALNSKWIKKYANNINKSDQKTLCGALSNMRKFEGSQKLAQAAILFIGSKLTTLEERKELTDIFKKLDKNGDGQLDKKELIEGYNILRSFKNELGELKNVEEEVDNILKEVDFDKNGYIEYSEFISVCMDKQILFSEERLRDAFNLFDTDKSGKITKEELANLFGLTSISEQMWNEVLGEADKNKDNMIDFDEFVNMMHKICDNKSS
Sequence of Protein kinase 7 (PK7), Plasmodium falciparum 3D7 (PF3D7_0213400) (Q7YTF7 1-343): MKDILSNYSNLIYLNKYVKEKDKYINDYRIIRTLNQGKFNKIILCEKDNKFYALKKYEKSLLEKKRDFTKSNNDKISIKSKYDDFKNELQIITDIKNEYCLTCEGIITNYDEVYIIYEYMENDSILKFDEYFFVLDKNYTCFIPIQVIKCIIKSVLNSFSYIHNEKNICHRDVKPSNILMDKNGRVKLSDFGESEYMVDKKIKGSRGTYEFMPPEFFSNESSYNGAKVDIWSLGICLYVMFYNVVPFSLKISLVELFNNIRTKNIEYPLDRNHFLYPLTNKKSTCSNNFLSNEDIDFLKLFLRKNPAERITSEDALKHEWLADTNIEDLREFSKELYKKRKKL
Sequence of Calcium-dependent protein kinase 4 (Plasmodium falciparum (isolate 3D7)) (Q8IBS5 whole entry, looked up): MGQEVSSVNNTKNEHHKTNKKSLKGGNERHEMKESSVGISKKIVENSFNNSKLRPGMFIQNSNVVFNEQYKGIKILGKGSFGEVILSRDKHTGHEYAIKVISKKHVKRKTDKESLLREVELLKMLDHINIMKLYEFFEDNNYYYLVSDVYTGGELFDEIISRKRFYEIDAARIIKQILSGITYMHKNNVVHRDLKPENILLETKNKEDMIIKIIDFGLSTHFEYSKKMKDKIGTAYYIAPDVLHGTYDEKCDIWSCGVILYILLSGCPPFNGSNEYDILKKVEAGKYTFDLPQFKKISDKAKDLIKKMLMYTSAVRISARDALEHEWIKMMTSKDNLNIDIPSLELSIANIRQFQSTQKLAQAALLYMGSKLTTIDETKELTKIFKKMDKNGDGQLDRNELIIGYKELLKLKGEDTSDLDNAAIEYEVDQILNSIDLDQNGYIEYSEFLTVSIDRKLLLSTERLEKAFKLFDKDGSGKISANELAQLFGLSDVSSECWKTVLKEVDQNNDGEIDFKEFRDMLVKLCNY
Sequence of L-lactate dehydrogenase (Plasmodium falciparum (isolate CDC / Honduras)) (Q27743 whole entry, looked up): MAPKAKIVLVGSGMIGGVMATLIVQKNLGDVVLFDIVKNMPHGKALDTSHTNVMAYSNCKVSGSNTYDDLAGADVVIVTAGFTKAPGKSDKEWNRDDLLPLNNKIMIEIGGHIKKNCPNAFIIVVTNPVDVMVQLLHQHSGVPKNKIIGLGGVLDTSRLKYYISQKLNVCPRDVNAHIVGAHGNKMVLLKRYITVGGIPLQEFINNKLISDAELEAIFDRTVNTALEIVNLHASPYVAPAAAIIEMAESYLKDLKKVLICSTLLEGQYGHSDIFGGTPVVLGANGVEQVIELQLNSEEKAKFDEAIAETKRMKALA
Sequence of Plasmodium falciparum protein kinase 6 (PK6, PF3D7_1337100) (Q8IDW1 1-305): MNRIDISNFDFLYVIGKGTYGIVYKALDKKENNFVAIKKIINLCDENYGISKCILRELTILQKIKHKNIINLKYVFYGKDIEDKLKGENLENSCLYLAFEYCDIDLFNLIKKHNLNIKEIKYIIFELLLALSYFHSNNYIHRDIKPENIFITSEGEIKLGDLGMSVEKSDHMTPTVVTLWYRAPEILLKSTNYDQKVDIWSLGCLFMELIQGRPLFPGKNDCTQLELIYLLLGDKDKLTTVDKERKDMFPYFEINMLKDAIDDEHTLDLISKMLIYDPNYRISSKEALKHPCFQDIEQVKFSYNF
Sequence of Mitogen-activated protein kinase 7 (Homo sapiens) (Q13164 whole entry, looked up, the tested form may be a part): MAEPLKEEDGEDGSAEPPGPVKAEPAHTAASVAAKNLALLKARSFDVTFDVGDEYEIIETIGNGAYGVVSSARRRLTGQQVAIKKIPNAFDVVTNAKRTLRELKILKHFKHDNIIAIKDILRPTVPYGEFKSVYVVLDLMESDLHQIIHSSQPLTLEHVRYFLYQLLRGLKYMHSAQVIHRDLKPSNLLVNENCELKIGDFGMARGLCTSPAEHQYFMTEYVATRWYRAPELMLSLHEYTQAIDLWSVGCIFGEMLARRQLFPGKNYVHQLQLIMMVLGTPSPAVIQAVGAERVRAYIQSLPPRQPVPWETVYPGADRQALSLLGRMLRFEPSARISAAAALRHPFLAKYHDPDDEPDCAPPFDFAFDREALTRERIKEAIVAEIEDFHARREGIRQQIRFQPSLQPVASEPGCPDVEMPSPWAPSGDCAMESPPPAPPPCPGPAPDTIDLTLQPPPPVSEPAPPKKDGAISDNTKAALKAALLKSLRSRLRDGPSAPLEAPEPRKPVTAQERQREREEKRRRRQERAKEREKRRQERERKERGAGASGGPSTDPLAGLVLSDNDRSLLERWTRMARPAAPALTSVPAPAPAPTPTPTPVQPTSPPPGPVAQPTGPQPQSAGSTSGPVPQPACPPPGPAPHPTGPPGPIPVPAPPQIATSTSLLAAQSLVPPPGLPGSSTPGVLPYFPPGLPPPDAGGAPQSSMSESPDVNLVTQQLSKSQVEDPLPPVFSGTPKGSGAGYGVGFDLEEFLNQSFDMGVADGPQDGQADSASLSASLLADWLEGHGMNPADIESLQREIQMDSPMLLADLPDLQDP
Sequence of NAD(+) hydrolase SARM1 (Homo sapiens) (Q6SZW1 whole entry, looked up, the tested form may be a part): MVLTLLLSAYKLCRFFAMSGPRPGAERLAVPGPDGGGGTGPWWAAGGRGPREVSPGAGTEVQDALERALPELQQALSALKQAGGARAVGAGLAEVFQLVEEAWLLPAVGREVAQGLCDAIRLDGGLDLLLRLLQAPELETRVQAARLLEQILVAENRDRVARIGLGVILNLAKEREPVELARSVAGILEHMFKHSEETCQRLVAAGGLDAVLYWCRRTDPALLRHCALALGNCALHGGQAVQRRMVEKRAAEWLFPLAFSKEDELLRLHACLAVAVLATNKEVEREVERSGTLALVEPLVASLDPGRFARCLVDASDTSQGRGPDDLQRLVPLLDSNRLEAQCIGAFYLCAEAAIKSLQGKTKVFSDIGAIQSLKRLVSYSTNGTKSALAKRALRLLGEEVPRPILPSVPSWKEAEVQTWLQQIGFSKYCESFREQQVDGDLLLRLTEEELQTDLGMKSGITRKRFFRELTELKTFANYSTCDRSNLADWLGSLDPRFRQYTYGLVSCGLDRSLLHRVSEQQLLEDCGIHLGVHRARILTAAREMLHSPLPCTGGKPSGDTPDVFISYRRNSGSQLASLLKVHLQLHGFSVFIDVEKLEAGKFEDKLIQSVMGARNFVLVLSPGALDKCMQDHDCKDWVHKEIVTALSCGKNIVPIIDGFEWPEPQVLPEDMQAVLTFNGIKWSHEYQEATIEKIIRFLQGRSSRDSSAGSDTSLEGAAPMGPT

On to `O=C(Cc1cnc[nH]1)Nc1ccc(-c2cccc(-c3nc4ccc(F)cc4[nH]3)c2)cc1`, for which the growth inhibition was 70% (active) in assay [1] and 100% (active) in assay [4]. In addition, the inhibition was 28% (inactive) in assay [2] and 4% (inactive) in assay [3]. In addition, the result in assay [5], in [6], in assay [7] and in [8] was inactive.
As for `CCCCCCCCNc1c2ccc(Cl)cc2nc2ccc(OC)cc12`, the growth inhibition in assay [1] was 96% (active); in assay [4] it was 89% (active). Besides, the inhibition in [2] is 11% (inactive); in assay [3], -3% (inactive). The result in assay [5], in [6], in assay [7] and in [8] was inactive.
`CCCC(C)NC(=O)C(N)Cc1cccc(I)c1` (centres undefined): the figures for the growth inhibition in [1] and in assay [4] were 65% (active) and 95% (active), respectively. Further, the results for the inhibition in assay [2] and in assay [3] were 11% (inactive) and 0% (inactive), respectively. For the same molecule, the outcome in [5], in assay [6], in assay [7] and in [8] was inactive.
Regarding `Cc1cc(NCC2CCN(CC3CCCCC3)C2)nc(Nc2ccc(Br)cc2)n1` (centres undefined), the growth inhibition in assay [1] is 78% (active); in assay [4] it was 101% (active). The inhibition in [2] was -2% (inactive); in [3] it was 0% (inactive). In addition, the outcome in [5], in [6], in [7] and in assay [8] was inactive.
On to `C=C[C@H]1CN2CC[C@H]1C[C@H]2[C@H](O)c1ccnc2ccc(OC)cc12`, for which the growth inhibition in assay [1] was 99% (active) and 22% (inactive) and 79% (active); in assay [4] it was 100% (active) and 97% (active) and 99% (active). Besides, the inhibition in assay [2] was 13% (inactive) and -12% (inactive) and -6% (inactive); in assay [3] it was -4% (inactive) and -7% (inactive). For the same molecule, the parasite load remaining in assay [9] was 49.1% (inactive). The viability in assay [9] was found to be 193%. Further, the result in assay [5], in assay [6], in [7], in assay [8], in assay [10] and in assay [11] was inactive. The molecule was classed as inactive in assay [12], in assay [13], in [14], in assay [15], in assay [16] and in [17]. Besides, the fold change in [18] (stronger effect = lower value, cell number ratio, induced over uninduced) was 0.942 (inactive); in assay [18] (measured here: relative caspase fold change +Dox/-Dox) it was 0.791. Besides, the cell count was determined as 9260 in assay [18] (measured here: total cells with miR-34 induction, stronger effect = lower value) and 9830 in assay [18] (measured here: total cells without miR-34 induction). Also, the z-score in [19] (MELAS cybrid survival, CellTiter-Glo 48 h, stronger effect = higher value) was -0.0548 (inactive); in assay [19] (Rieske KO mouse fibroblast survival, CellTiter-Glo 72 h), 1.17; in assay [22], -0.735 (inactive). Besides, the remaining NAD in assay [20] was 10 nM (inactive). The luciferase signal in [21] is 140 AU (inactive).
